Screening data as filed in PubChem BioAssay.
Shiga toxin inh – A qHTS for Small Molecule Inhibitors of Shiga Toxin | hit rate 9.2% among 290,000 | inhibition, % at 38.7 µM | Vero cells, Shiga toxin protein synthesis inhibition reporter | AID 2315, 2010; in the data active means inhibition mostly above about 28%, no sharp cut-off; inactive means mostly below about 43%; further: 0% is about no effect
LmPK inh – qHTS Assay for Inhibitors of Leishmania Mexicana Pyruvate Kinase (LmPK); purified LmPK, Kinase-Glo ATP luminescence, 1 h; AID 1721, 2009; hit rate 0.37% among 290,000; Potency, µM (highest dose often 57.5 µM), without a hit: at the highest dose activity change, negative = inhibition, most hits filed as inhibitors; further: potency means the concentration at half of the fitted maximal effect; on the % scale 0 is the no-effect control and ±100 the full control effect
Target sequence (Q27686 whole entry, looked up): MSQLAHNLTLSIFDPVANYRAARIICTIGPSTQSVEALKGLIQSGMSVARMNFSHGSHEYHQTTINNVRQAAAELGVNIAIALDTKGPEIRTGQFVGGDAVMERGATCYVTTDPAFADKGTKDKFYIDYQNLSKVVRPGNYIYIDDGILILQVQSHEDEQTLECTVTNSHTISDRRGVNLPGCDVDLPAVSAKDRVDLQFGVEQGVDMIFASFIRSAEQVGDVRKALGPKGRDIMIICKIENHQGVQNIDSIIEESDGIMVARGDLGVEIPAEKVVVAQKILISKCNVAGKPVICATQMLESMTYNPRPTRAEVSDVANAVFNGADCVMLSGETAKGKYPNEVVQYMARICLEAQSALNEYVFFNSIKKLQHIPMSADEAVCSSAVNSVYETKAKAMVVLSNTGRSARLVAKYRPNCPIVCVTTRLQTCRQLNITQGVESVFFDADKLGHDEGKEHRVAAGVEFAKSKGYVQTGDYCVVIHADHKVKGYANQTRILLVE
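Purified LmPK (0.1 nM) converted ADP (0.1 mM) to ATP with PEP (0.5 mM) in imidazole buffer pH 7.2 with KCl and MgCl2, 1 h at room temperature. ATP was read by Kinase-Glo luminescence; data normalized to uninhibited and no-enzyme controls.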
Pf growth 96h – Primary qHTS for delayed death inhibitors of the malarial parasite plastid, 96 hour incubation. P. falciparum luciferase reporter growth, 96 h. Potency, µM (series often up to 28.7 µM), without a hit: at the highest dose activity change, negative = inhibition, hits mostly inhibitors. hit rate 6.9% among 320,000. AID 504834, 2011; further: potency means the concentration at half of the fitted maximal effect; on the % scale 0 is the no-effect control and ±100 the full control effect
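Plates of compound plus infected erythrocytes (2% hematocrit, 0.05% parasitemia final) incubate 96 hours, 37 C, 5% CO2. Detection reagent added; reduced luminescence from the parasites' luciferase reporter flags inhibition.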
Cycloheximide cs – Cycloheximide Counterscreen for Small Molecule Inhibitors of Shiga Toxin | cell reporter, cycloheximide protein synthesis inhibition counterscreen | max response, % | hit rate 12% among 300,000 | AID 2314, 2010; in the data active means max response mostly above about 13%, no sharp cut-off; inactive means mostly below about 14%; further: read at 38.3 µM for the half of the compounds with a filed dose; 0% is about no effect
Pf growth 48h – Primary qHTS for delayed death inhibitors of the malarial parasite plastid, 48 hour incubation; Potency, µM (titrated, usually from 28.7 µM), inactives show at the top dose activity change, negative = inhibition, usual class: inhibitors; hit rate 5.9% among 310,000; P. falciparum luciferase growth in erythrocytes, 48 h; further: potency means the concentration at half of the fitted maximal effect; on the % scale 0 is the no-effect control and ±100 the full control effect
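Luciferase-expressing parasites in RBCs, 2% Hct / 0.1% parasitemia final; RPMI 1640 + 0.5% Albumax; 37 C, 5% CO2, one generation; luminescence read-out, lower signal = inhibition.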
* hit, by the source's call; ? = inconclusive; . = no result shown; [ ] = another dose, or the depositor's remark. This is a sample that favours compounds with a hit; in the whole collection about 22% have one here. Unless noted, the call rests on the fitted dose curve; in most records, active means well fitted inhibition curve with a large enough effect; inconclusive means small, poorly fitted or top-dose-only effect, or another doubt; inactive means no such curve, though single readings can be large or run the other way.

SMILES	Shiga toxin inh	LmPK inh	Pf growth 96h	Cycloheximide cs	Pf growth 48h
O=C(C[n+]1cc(-c2ccc(F)cc2)n2c1CCC2)Nc1nc(-c2ccccc2)cs1	7	2%	?	6	?
COc1cc2c3c(c1)C1(C(=O)N3C(C)(C)C=C2C)C(C#N)=C(N)Oc2cc(O)ccc21 (stereo not drawn)	11	0%	.	1	?
COCCNC(=O)C1=C(N)C(C(=O)Nc2ccc(C)c(S(=O)(=O)N3CCCCC3)c2)SC1=Nc1ccc(C)cc1C (stereo not drawn)	-7	3%	?	-5	.
CC(=O)C12CCCCC1CC1C3CC(C)C4(O)CC(=O)CCC4(C)C3CCC12C (stereo not drawn)	-17	2%	9.3µM*	-3	0%
CN(C)c1ccc(N=Nc2ccccc2C(=O)OCC(=O)NC2CCCC2)cc1	26*	-8%	8.3µM*	24*	-6%
COc1ccccc1N1CCN(C(=O)c2cccc(N3C(=O)NC4CC3(C)Oc3ccccc34)c2)CC1 (stereo not drawn)	-2	4%	1%	0	12µM*
CCOC(=O)c1cnc(SCc2cccc3ccccc23)nc1N	-10	1%	4.7µM*	4	.
CC(=O)Nc1sc(C)c(C)c1C(=O)OCC(=O)N(C)c1c(N)n(Cc2ccccc2)c(=O)[nH]c1=O	.	.	13%	.	?
COc1ccc(C(=O)c2c(C)c3cc(C)ccc3n2CC(O)CN2CCOCC2)cc1 (stereo not drawn)	-11	5%	12µM*	-3	?
NC(=O)c1c(NC(=O)c2cc3ccccc3o2)sc2c1CCC2	72*	-8%	-12%	36*	4%
COc1ccc(C2=Nc3ccc(Br)cc3C(c3ccccc3)N2CC(=O)NN)cc1 (stereo not drawn)	-9	0%	0%	-1	13µM*
COCC(=O)NC1CCN(CC(=O)Nc2ccccc2[N+](=O)[O-])CC1	-17	0%	-11%	7	11%
O=C(O)CCNC(=O)/C(=C/C=C/c1ccccc1)NC(=O)c1ccccc1	-9	14%	-11%	-2	17%
O=C1NC(Cc2ccccc2)c2nc3ccccc3c(=O)n2-c2cc(Cl)ccc21 (stereo not drawn)	.	.	14%	.	-7%
COc1ccc(-c2ccc(SCC(=O)NCc3ccco3)nn2)cc1OC	4	10%	5.2µM*	16	14%
CO[C@H]1C=CO[C@@]2(C)Oc3c(C)c(O)c4c(O)c(c(C=NN5CCN(C)CC5)c(O)c4c3C2=O)NC(=O)C(C)=CC=C[C@H](C)[C@H](O)[C@@H](C)[C@@H](O)[C@@H](C)[C@H](OC(C)=O)[C@@H]1C	1	?	1.2µM*	-2	1.2µM*
COc1ccc(C2Nc3ccccc3C(=O)N2c2ccc(C)cc2)cc1Cn1cc([N+](=O)[O-])cn1 (stereo not drawn)	50*	7%	-73%	38*	?
COc1ccc(C2C3=C(Nc4ncnn42)c2ccccc2CCC3)cc1 (stereo not drawn)	-24	4%	-8%	-8	?
O=C(Cc1ccc([N+](=O)[O-])cc1)Nc1ccc(Br)cn1	-7	3%	?	2	-14%
CC(=O)COc1nc2c(c(-c3ccco3)c1C#N)CCc1ccccc1-2	25	-1%	12µM*	19	12µM*
COc1ccc(CCNC(=O)/C=C/c2ccco2)cc1	18	2%	-14%	-3	-7%
NCCNC[C@@H]1COC2(CCCCCCCCCCC2)O1	8	4%	7.4µM*	0	8.3µM*
O=C(O)CCCC(=O)N1N=C(c2ccccc2)CC1c1ccc2nccnc2c1 (stereo not drawn)	-2	0%	3.7µM*	8	14%
Cc1cccc(CC(=O)NCCS(=O)(=O)N2CCN(c3cccc(Cl)c3)CC2)c1	.	.	35%	.	?
CN1CC(c2ccccc2)C2(SC(=S)N(Cc3ccco3)C2=O)C12C(=O)Nc1ccccc12 (stereo not drawn)	24	2%	.	8	12µM*
SMILES	Shiga toxin inh	LmPK inh	Pf growth 96h	Cycloheximide cs	Pf growth 48h
CC(=O)Nc1cc[n+](CC(=O)c2ccc(Cl)cc2)cc1	-8	0%	9.3µM*	0	?
C=CCN(Cc1cn(C)nc1-c1cccc(Cl)c1)C1CCS(=O)(=O)C1 (stereo not drawn)	-12	2%	298%	1	-3%
COC(=O)[C@@H](Cc1ccccc1)NC(=O)[C@H]1CCC(=O)N1C(=O)OCc1ccccc1	-7	-14%	6%	-4	-6%
Cc1ccc2c(cnn2C(=O)CCC(=O)NC2CCCCC2)c1	-2	3%	?	-3	-13%
O=C1NC(=O)N(Cc2ccccc2)C(=O)/C1=C\C=C\c1ccco1	37	19%	?	30*	14%
C=CCSc1ccccc1C(=O)Nc1ncn[nH]1	-4	2%	-6%	-2	1%
CCOC(=O)Cc1ccc(NC(=O)c2ccccc2Br)cc1	37	0%	35%	19*	33%
CCCCCCn1nc(C(=O)Nc2nc3c(s2)CCCC3)c2ccccc2c1=O	-1	-5%	?	9	?
C/C(O)=C(/N=O)C(=O)Nc1ccccc1	-10	3%	12µM*	9	1%
